According to PubChem BioAssay:
Calls of active or inactive are those of the source.

Legend:
[1] = binders of probe aFSTL3 on microarray, primary screen, stem cell growth factor project, biochemical, small-molecule microarray, fluorescence 635/667 (AID 1064); conditions: higher = more signal;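 note: measures binding of the biotinylated anti-FSTL3 antibody to printed compounds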
[2] = binders from COS7 lysate, DM2A8 probe, primary screen, torsin A project, cell lysate, small-molecule microarray, fluorescence 635/667 (AID 1065); conditions: higher = more signal, COS7 lysate expressing mutant human TOR1A
[3] = binders of probe aFGF2 on microarray, primary screen, stem cell growth factor project, biochemical, small-molecule microarray, fluorescence 635/667 (AID 1067); conditions: higher = more signal;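 note: measures binding of biotinylated aFGF2 protein to printed compounds on slides; z-score merges feature fluorescence and signal-to-noise across triplicate slides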
[4] = binders of probe aFGF10 on microarray, primary screen, stem cell growth factor project, biochemical, small-molecule microarray, fluorescence 635/667 (AID 1071); conditions: higher = more signal;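 note: score merges 667 nm spot intensity and signal to noise from triplicate slides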
[5] = target: Neurogenic locus notch homolog protein 2 (Homo sapiens) (UniProt Q04721); test: Notch2 binders on small-molecule microarrays, primary screen, biochemical, small-molecule microarray, 635 nm fluorescence, stem cell growth factors (AID 1073); conditions: Notch2 binding, higher = more signal
Sequence of Neurogenic locus notch homolog protein 2 (Homo sapiens) (Q04721 whole entry, looked up, canonical isoform): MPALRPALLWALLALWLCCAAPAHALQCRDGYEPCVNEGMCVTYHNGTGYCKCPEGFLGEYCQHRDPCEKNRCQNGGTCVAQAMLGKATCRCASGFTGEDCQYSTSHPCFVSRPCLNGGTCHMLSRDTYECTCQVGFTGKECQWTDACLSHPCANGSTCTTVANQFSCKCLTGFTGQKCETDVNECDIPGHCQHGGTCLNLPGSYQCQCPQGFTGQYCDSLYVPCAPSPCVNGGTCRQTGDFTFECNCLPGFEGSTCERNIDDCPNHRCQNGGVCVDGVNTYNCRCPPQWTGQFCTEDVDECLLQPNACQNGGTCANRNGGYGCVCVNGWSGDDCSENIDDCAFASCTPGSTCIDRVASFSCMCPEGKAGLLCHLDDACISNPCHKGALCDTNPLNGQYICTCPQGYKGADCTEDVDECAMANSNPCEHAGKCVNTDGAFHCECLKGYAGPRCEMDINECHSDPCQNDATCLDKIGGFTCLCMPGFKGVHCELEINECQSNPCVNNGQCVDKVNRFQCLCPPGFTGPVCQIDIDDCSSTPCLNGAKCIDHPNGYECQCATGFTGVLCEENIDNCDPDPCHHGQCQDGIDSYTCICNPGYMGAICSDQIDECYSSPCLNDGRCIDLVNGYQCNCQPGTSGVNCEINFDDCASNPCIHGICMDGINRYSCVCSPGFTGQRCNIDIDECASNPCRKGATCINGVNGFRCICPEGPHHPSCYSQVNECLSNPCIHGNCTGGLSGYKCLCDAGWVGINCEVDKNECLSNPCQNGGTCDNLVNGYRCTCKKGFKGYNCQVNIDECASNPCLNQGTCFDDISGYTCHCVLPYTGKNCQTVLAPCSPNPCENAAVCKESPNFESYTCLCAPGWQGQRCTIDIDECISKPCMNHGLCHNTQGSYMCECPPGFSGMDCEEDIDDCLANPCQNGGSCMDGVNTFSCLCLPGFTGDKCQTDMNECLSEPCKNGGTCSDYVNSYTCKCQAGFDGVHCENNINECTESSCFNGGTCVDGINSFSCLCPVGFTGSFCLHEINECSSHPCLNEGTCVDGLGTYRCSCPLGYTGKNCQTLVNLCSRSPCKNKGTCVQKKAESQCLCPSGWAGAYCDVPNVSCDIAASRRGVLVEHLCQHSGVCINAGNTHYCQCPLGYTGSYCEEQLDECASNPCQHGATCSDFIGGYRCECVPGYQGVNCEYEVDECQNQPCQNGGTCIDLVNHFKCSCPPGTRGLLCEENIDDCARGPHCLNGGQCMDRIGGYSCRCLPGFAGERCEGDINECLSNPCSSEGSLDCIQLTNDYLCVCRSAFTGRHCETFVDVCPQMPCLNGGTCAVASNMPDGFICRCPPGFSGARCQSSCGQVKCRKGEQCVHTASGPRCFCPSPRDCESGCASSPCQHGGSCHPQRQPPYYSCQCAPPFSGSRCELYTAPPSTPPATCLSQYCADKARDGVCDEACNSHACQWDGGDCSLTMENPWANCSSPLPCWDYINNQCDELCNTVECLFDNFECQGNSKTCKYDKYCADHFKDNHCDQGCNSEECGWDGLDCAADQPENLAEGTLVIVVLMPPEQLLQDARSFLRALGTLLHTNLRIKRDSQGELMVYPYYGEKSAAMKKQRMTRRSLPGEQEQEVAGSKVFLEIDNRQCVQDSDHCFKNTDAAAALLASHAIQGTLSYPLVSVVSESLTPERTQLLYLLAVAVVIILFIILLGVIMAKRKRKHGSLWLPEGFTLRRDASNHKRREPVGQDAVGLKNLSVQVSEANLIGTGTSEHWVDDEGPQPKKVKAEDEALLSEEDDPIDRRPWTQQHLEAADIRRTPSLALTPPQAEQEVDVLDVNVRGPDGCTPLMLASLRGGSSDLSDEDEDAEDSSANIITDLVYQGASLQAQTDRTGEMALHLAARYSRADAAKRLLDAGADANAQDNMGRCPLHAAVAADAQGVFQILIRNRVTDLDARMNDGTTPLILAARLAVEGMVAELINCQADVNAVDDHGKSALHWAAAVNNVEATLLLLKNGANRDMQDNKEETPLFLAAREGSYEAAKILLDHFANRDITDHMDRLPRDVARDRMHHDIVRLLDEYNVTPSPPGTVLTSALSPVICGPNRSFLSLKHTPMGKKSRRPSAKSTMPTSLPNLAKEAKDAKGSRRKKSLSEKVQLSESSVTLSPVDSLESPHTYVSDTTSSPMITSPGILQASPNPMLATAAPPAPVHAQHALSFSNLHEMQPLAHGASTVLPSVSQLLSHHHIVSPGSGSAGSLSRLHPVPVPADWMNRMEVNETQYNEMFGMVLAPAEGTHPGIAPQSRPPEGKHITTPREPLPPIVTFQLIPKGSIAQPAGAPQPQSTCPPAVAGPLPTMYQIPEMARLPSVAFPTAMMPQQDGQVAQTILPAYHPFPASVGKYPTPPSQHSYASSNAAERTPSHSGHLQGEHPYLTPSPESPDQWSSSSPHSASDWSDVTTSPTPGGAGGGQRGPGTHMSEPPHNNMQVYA

[6] = target: Pro-neuregulin-1, membrane-bound isoform (Homo sapiens) (UniProt Q02297); test: NRG1 binders on small-molecule microarrays, primary screen, psychiatric disease protein project, biochemical, small-molecule microarray, fluorescence 635/667 (AID 1075); conditions: NRG1 binding, 635 nm fluorescence, higher = more signal;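 note: score combines 667 nm spot fluorescence with signal to noise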
Sequence of Pro-neuregulin-1, membrane-bound isoform (Homo sapiens) (Q02297 whole entry, looked up, the tested form may be a part, canonical isoform): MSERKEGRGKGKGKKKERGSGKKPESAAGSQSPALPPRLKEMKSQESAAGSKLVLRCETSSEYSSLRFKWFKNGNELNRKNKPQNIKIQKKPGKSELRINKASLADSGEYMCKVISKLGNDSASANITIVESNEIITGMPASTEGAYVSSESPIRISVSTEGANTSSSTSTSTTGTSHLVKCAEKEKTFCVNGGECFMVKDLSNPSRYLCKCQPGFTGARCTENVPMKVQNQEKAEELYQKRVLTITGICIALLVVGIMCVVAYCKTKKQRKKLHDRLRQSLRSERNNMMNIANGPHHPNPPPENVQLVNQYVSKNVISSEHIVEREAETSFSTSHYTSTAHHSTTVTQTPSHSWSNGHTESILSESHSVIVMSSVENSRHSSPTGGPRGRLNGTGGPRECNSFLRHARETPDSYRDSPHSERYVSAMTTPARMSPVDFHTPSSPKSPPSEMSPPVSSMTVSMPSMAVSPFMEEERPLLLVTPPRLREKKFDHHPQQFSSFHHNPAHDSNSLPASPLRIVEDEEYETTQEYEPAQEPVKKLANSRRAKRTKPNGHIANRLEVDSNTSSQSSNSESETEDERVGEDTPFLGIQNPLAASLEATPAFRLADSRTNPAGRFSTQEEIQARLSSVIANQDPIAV

[7] = tested on: Neuregulin-1 EGF-like domain; test: binders of neuregulin-1 EGF-like domain, primary screen, biochemical, small-molecule microarray, 635 nm fluorescence (AID 1081); conditions: small-molecule microarray binding, higher = more signal;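 note: binding of the protein to compounds printed on small-molecule microarray slides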
[8] = FRG1 promoter luciferase signal modulators, primary screen, FRG1 inhibition for FSHD, cell-based, C2C12 myotubes, firefly/Renilla luciferase, luminescence (AID 1084); conditions: higher = more signal, called active from +8 up or from −8 down
[9] = binders of probe aFST on microarray, primary screen, stem cell growth factor project, biochemical, small-molecule microarray, fluorescence 635/667 (AID 1086); conditions: higher = more signal;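 note: score merges 667 nm fluorescence with signal-to-noise of each printed compound spot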
[10] = binders of probe aHhip on microarray, primary screen, stem cell growth factor project, biochemical, small-molecule microarray, fluorescence 635/667 (AID 1087); conditions: higher = more signal;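 note: score merges spot fluorescence at 667nm with spot signal to noise ratio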

Row | Structure (SMILES) | composite z-score [1] | composite z-score [2] | composite z-score [3] | composite z-score [4] | composite z-score [5] | composite z-score [6] | composite z-score [7] | z-score [8] | composite z-score [9] | composite z-score [10]
1 | CC(=O)C1=CCC(c2ccccc2)N(S(=O)(=O)c2ccc(C)cc2)C1 (stereo not given) | 0.174 | 0.453 | 0.0592 | 0.679 | 0.691 | 0.628 | 1.23 | -2.72 (inactive) | 0.57 | -0.0142
2 | O=C1[C@]2(CO)C=C(Br)[C@@H](C[C@@H]2c2ccccc2)[C@@]12CO2 | -0.333 | -0.61 | -0.0507 | -0.0238 | 0.0861 | 0.251 | 0.245 | 1.2 (inactive) | -0.0624 | -0.134
3 | CN1C(=O)C2C=CC(C(O)c3ccccn3)N(Nc3ccccc3)C2C1=O (stereo not given) | -0.0437 | 1.11 | -0.0985 | 0.479 | 0.766 | 0.838 | 0.684 | 0.595 (inactive) | 0.113 | 0.176
4 | CC(C)(C)OC(=O)CC[C@]1(C(=O)N2CCCCC2)N=C(c2ccc(OCCCO)cc2)O[C@H]1c1ccccc1N=[N+]=[N-] | 1.14 | 0.933 | -0.0328 | 0.877 | 1.32 | 1.42 | 1.3 | -0.275 (inactive) | 1.24 | 0.0818
5 | COc1cccc(C(=O)O[C@H]2CC[C@]3(C)C4=C(CCC3C2(C)C)[C@]2(C)CC[C@H]([C@H](C)CCCC(C)C)[C@@]2(C)CC4)c1 (stereo not given in full) | -0.526 | 0.0024 | -0.0425 | 0.366 | -0.87 | 0.103 | 0.181 | -1.06 (inactive) | 0.169 | 0.0722
6 | COCCOC(=O)N1C(=O)[C@@]2(c3cc(C#CCC(C(=O)OC)C(=O)OC)ccc31)[C@H](C(=O)N1CCCCCCC1)[C@H]1C(=O)O[C@H](c3ccccc3)[C@H](c3ccccc3)N1[C@@H]2c1ccc(OCCO)cc1 | 3.71 | 1.81 | 0.755 | 0.833 | 1.32 | 2.11 | 1.36 | 0.109 (inactive) | 3.4 | 2.72
7 | CC(=O)NCCCC[C@@H]1NC(=O)[C@@H]2C[C@H](C(=O)NCCCCCCNC(=O)CS)[C@H](c3ccc(O)cc3)N2C1=O | 0.219 | 0.463 | -0.0985 | -0.1 | -0.498 | 1.49 | 1.27 | 1.5 (inactive) | -0.715 | -0.0645
8 | O=C1O[C@@H](c2ccccc2)[C@@H](c2ccccc2)N2[C@@H](c3ccccc3OCCO)[C@]3(C(=O)Nc4ccc(C#CC5(O)CCCCCC5)cc43)[C@@H](C(=O)Nc3nc4ccccc4s3)[C@H]12 | -0.508 | 0.984 | -0.0113 | 0.895 | 1.22 | 0.678 | 1.11 | -0.0944 (inactive) | 0.806 | 1.22
